The source of these data is PubChem BioAssay.

Calls of active or inactive are those of the source.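 The calls were made as follows, unless noted: active = compounds whose cell count with miR-34 switched on is under 0.7 times the count with it off; inactive = the rest.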

Usually remaining activity stands for the signal under treatment as a percentage of the control signal.

Test [1] concerns Aerobactin synthetase IucA (Klebsiella pneumoniae). Description: IucA aerobactin synthetase inhibitors, biochemical, Tocris library, absorbance (AID 1345561; call rule not given here;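 also: 100% = enzyme without compound and 0% = no enzyme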). To be noted: purified IucA enzyme assay, absorbance (OD) read-out; stronger effect = lower value;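 tested at 8 µM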.
Test [2] in a line: sensitizers of A549 cells to miR-34 induction, primary screen, imaging, A549 dox-inducible miR-34, nuclei and caspase counts (AID 1347080). To be noted: A549 miR-34 inducible, Hoechst nuclei count, 48 h.
A short description of test [3]: viability rescue of complex I mutant cybrids, primary screen, cell-based, galactose medium, ATP luminescence (AID 1645843;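 active = z-score of at least 1.8 in each of two replicates, scored against plate mean and spread of sample wells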;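 also: positive z means more ATP and so rescue of galactose-driven cybrid death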). The following applies: complex I mutant cybrid cells, 72 h, stronger effect = higher value.
[4] abbreviates: stronger effect = lower value, cell number ratio, induced over uninduced.
The mark [5] stands for this setting: measured here: relative caspase fold change +Dox/-Dox.
Setting [6] is: measured here: total cells with miR-34 induction, stronger effect = lower value.
[7] abbreviates: measured here: total cells without miR-34 induction.

With `C[C@@H]1C(=O)OC2[C@H](O)C34[C@H]5C[C@@H](C(C)(C)C)[C@]36[C@@H](OC(=O)[C@@H]6O)O[C@@]4(C(=O)O5)[C@]21O` (some centres undefined), the remaining activity in test [1] was 112% (inactive). For the same molecule, the fold change in test [2] (setting [4]) is 0.923 (inactive); in test [2] (setting [5]), 0.53. Further, the cell count in test [2] (setting [6]) was 8430; in test [2] (setting [7]), 9140. Moreover, in test [3], the z-score is -0.225 (inactive).
Regarding `NS(=O)(=O)c1nn2cc(-c3ccccc3)nc2s1`, the remaining activity in test [1] was 99.1% (inactive). In addition, the results for the fold change in test [2] (setting [4]) and in test [2] (setting [5]) were 1.09 (inactive) and 0.795, respectively. Moreover, the cell count in test [2] (setting [6]) came to 4960; in test [2] (setting [7]), 4530. Also, in test [3], the z-score was -0.585 (inactive).
`O=S(=O)(c1cccc2cnccc12)N1CCNCC1`: the remaining activity in test [1] was 125% (inactive). The fold change is 1.05 (inactive) in test [2] (setting [4]) and 0.794 in test [2] (setting [5]). The results for the cell count in test [2] (setting [6]) and in test [2] (setting [7]) were 9210 and 8760, respectively. Moreover, the z-score in test [3] was -0.56 (inactive).
As for `C[C@@H](NCc1cc(Br)cc2[nH]c(=O)c(=O)[nH]c12)P(=O)(O)O`, in test [1], the remaining activity was 104% (inactive). Also, the values for the fold change in test [2] (setting [4]) and in test [2] (setting [5]) were 0.887 (inactive) and 1.3, respectively. Also, the cell count in test [2] (setting [6]) was found to be 8900; in test [2] (setting [7]), 10000. Also, the z-score in test [3] was -0.07 (inactive).
Take `C/C(O)=C1/C(=O)[C@@H]2[C@H]3c4c[nH]c5cccc(c45)C[C@H]3C(C)(C)N2C1=O`: the remaining activity in test [1] was 119% (inactive). Further, the fold change was 0.988 (inactive) in test [2] (setting [4]) and 1.54 in test [2] (setting [5]). Besides, the cell count amounted to 6050 in test [2] (setting [6]) and 6130 in test [2] (setting [7]). The z-score in test [3] is -0.525 (inactive).
For the molecule `O=C(O)c1cc(Oc2ccc([N+](=O)[O-])cc2)cc(Oc2ccc([N+](=O)[O-])cc2)c1`, the remaining activity in test [1] was 113% (inactive). Moreover, the figures for the fold change in test [2] (setting [4]) and in test [2] (setting [5]) were 0.979 (inactive) and 0.988, respectively. Besides, the cell count in test [2] (setting [6]) amounted to 8410; in test [2] (setting [7]), 8600. Moreover, the z-score in test [3] is 1.39 (inactive).
On to `CNC(=O)[C@H]1O[C@@H](n2cnc3c(NCc4cccc(I)c4)ncnc32)[C@H](O)[C@@H]1O`, for which the remaining activity in test [1] is 116% (inactive). Moreover, the fold change is 0.865 (inactive) in test [2] (setting [4]) and 0.723 in test [2] (setting [5]). In addition, the cell count turned out to be 8280 in test [2] (setting [6]) and 9570 in test [2] (setting [7]). The z-score in test [3] is 2.99 (active).
As to `CCCn1c(=O)[nH]c2nc(-c3ccc(S(=O)(=O)O)cc3)[nH]c2c1=O`, in test [1], the remaining activity was 93.6% (inactive). Besides, the fold change is 0.829 (inactive) in test [2] (setting [4]) and 2.26 in test [2] (setting [5]). Further, the cell count came out at 7230 in test [2] (setting [6]) and 8720 in test [2] (setting [7]). Also, the z-score in test [3] was 1.45 (inactive).
For `N=C(N)S/C=C\C(=O)O`, the remaining activity in test [1] was 104% (inactive). For the same molecule, the fold change is 0.952 (inactive) in test [2] (setting [4]) and 0.563 in test [2] (setting [5]). Also, the cell count stood at 8330 in test [2] (setting [6]) and 8750 in test [2] (setting [7]). Also, in test [3], the z-score was -0.28 (inactive).
In the case of `C1CCC2(CC1)CCNCC2`, the remaining activity in test [1] is 105% (inactive). The fold change is 0.955 (inactive) in test [2] (setting [4]) and 1.56 in test [2] (setting [5]). Also, the values for the cell count in test [2] (setting [6]) and in test [2] (setting [7]) were 9280 and 9730, respectively. Moreover, in test [3], the z-score is 0.34 (inactive).
In the case of `COc1ccccc1N1CCN(CCn2c(=O)[nH]c3c([nH]c4ccccc43)c2=O)CC1`, the remaining activity in test [1] is 108% (inactive). Also, the fold change in test [2] (setting [4]) is 0.88 (inactive); in test [2] (setting [5]), 0.64. Further, the cell count is 8910 in test [2] (setting [6]) and 10100 in test [2] (setting [7]). Moreover, the z-score in test [3] was 1.92 (active).
As for `C=C1C(=O)O[C@@H]2/C=C(\C)CC/C=C(\C)CC[C@@H]12`, in test [1], the remaining activity is 118% (inactive). The fold change was 1.04 (inactive) in test [2] (setting [4]) and 1.29 in test [2] (setting [5]). For the same molecule, the cell count in test [2] (setting [6]) came to 8100; in test [2] (setting [7]) it was 7810. Also, the z-score in test [3] was -0.605 (inactive).
For the molecule `CC[C@@H]1Cn2c(c3nc(-c4ccccc4)nc-3n(C)c2=O)N1`, the remaining activity in test [1] is 108% (inactive). The fold change in test [2] (setting [4]) is 0.901 (inactive); in test [2] (setting [5]), 1.44. In addition, the cell count was determined as 7600 in test [2] (setting [6]) and 8440 in test [2] (setting [7]). The z-score in test [3] is -0.165 (inactive).
With `COC(=O)Nc1ccc2[nH]cc(CCNC(C)=O)c2c1`, the remaining activity in test [1] was 121% (inactive). Also, the fold change in test [2] (setting [4]) is 0.99 (inactive); in test [2] (setting [5]), 0.823. Also, the cell count amounted to 8200 in test [2] (setting [6]) and 8280 in test [2] (setting [7]). Also, in test [3], the z-score was -0.205 (inactive).
For `CCOC(=O)c1c(C)[nH]c2ccc3c(c12)CN1CCc2cc(OC)ccc2C1O3` (centres undefined), the remaining activity in test [1] was 112% (inactive). Further, the results for the fold change in test [2] (setting [4]) and in test [2] (setting [5]) were 0.942 (inactive) and 0.667, respectively. The cell count came to 3940 in test [2] (setting [6]) and 4180 in test [2] (setting [7]). Besides, the z-score in test [3] was -0.785 (inactive).
On to `O=c1oc(-c2ccc(C(F)(F)F)cc2)nn1Cc1cc(Cl)ccc1O`, for which the remaining activity in test [1] is 93.9% (inactive). The fold change in test [2] (setting [4]) is 1.02 (inactive); in test [2] (setting [5]) it was 1.81. Besides, the cell count came to 6380 in test [2] (setting [6]) and 6280 in test [2] (setting [7]). Further, in test [3], the z-score was -0.655 (inactive).
Consider `COc1ccc(CC(=O)NC(/N=C(\NC#N)Nc2cccc3ncccc23)C(C)(C)C)cc1OC` (centres undefined), for which the remaining activity in test [1] was 122% (inactive). The results for the fold change in test [2] (setting [4]) and in test [2] (setting [5]) were 0.95 (inactive) and 1.31, respectively. In addition, the values for the cell count in test [2] (setting [6]) and in test [2] (setting [7]) were 9530 and 10000, respectively. The z-score in test [3] was 0.08 (inactive).
`Clc1ccccc1CNCC1CCC(CNCc2ccccc2Cl)CC1` (centres undefined): the remaining activity in test [1] is 103% (inactive). The results for the fold change in test [2] (setting [4]) and in test [2] (setting [5]) were 0.98 (inactive) and 0.883, respectively. Besides, the figures for the cell count in test [2] (setting [6]) and in test [2] (setting [7]) were 7550 and 7700, respectively. Moreover, in test [3], the z-score is -0.795 (inactive).
`c1ccc(Oc2nc(NC3CCCCC3)c3[nH]cnc3n2)cc1`: the remaining activity in test [1] is 110% (inactive). Further, the fold change in test [2] (setting [4]) was 0.921 (inactive); in test [2] (setting [5]), 1.13. Moreover, the results for the cell count in test [2] (setting [6]) and in test [2] (setting [7]) were 7420 and 8060, respectively. In addition, in test [3], the z-score was -0.49 (inactive).
In the case of `C[C@@H](CN1CCC(n2c(=O)[nH]c3cc(Cl)ccc32)CC1)NC(=O)c1ccc2ccccc2c1`, the remaining activity in test [1] is 106% (inactive). Also, the results for the fold change in test [2] (setting [4]) and in test [2] (setting [5]) were 1.11 (inactive) and 0.89, respectively. In addition, the cell count in test [2] (setting [6]) was 3940; in test [2] (setting [7]), 3560. For the same molecule, the z-score in test [3] was -1.04 (inactive).
In the case of `O=C(NCCCN1CCCCCC1)C(c1ccccc1)C1CCCCC1` (centres undefined), the remaining activity in test [1] is 115% (inactive). Further, the fold change is 0.949 (inactive) in test [2] (setting [4]) and 0.832 in test [2] (setting [5]). Moreover, the cell count worked out at 8370 in test [2] (setting [6]) and 8820 in test [2] (setting [7]). The z-score in test [3] is -0.905 (inactive).
`NC(=NCCc1ccc(I)cc1)SCCCC1CNCN1` (centres undefined): in test [1], the remaining activity was 98% (inactive). Besides, the fold change in test [2] (setting [4]) is 1.01 (inactive); in test [2] (setting [5]), 0.754. In addition, the cell count in test [2] (setting [6]) is 6720; in test [2] (setting [7]) it was 6680. Moreover, the z-score in test [3] is -0.645 (inactive).
Take `CCCCCCCCC(=O)NCc1cc(OC)c(O)cc1I`: the remaining activity in test [1] was 120% (inactive). In addition, the values for the fold change in test [2] (setting [4]) and in test [2] (setting [5]) were 0.949 (inactive) and 0.652, respectively. Also, the cell count was found to be 8140 in test [2] (setting [6]) and 8580 in test [2] (setting [7]). For the same molecule, the z-score in test [3] was -0.615 (inactive).
For the molecule `Oc1ccc(-c2nc3cc(O)cc(Br)c3o2)cc1`, the remaining activity in test [1] was 98.9% (inactive). The results for the fold change in test [2] (setting [4]) and in test [2] (setting [5]) were 0.904 (inactive) and 1.67, respectively. In addition, the cell count was determined as 8500 in test [2] (setting [6]) and 9400 in test [2] (setting [7]). Moreover, the z-score in test [3] was 0.775 (inactive).
